Measured values from PubChem BioAssay (Tox21).
Records with an inconclusive call do not appear. The source made the active and inactive calls. Unless noted, calls come from the whole dose curve.

molecular target: D(2) dopamine receptor (Homo sapiens) (UniProt P14416); assay: Dopamine D2 receptor (DRD2) small molecule agonists, cell-based qHTS assay (AID 1963594); conditions: HEK293-DRD2 cAMP HTRF, agonist mode, 30 min; series mostly up to 92.4 µM; activation: at the top concentration; note: nearly all actives have a fitted effect of over 35% in size
Sequence (P14416 whole entry, looked up): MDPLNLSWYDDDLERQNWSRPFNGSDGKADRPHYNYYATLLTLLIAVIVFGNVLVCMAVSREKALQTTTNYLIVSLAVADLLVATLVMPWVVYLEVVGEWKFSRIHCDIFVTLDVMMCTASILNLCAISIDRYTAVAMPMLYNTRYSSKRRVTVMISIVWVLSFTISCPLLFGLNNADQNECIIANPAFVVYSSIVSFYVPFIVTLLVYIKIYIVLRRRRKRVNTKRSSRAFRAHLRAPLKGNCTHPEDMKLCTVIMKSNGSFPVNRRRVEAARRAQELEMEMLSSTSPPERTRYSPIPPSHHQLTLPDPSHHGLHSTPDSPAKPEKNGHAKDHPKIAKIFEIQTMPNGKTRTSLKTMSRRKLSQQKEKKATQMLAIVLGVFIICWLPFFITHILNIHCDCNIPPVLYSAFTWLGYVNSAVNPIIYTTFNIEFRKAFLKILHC
How it was run: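 cAMP accumulation in DRD2-HEK293 cells measured by HTRF after 1 h detection; compounds added 10 min before NKH477 (200nM […]) forskolin-analogue stimulation, 30 min at room temperature, with Ro20-1724 present at 0.1 mM final.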
% is set by controls: 0 for no effect and ±100 for the full control effect; potency is the fitted concentration of half-maximal effect.

| Compound | activation | Potency |
| --- | --- | --- |
| NP(N)(=O)NC(=O)c1ccc(F)cc1 | -1.41% [at 42.5 µM] (inactive) |  |
| CCOC(=O)COc1ccc(Cl)cc1Cl | 0.37% (inactive) |  |
| CCOc1cccc(C2(N3CCN(c4ccccc4)CC3)CCC(C)CC2)c1 (centres undefined) | -10.8% (inactive) |  |
| COP(=O)(OC)Oc1ccc([N+](=O)[O-])cc1 | -4.61% (inactive) |  |
| COC(=O)N(C(=O)N1COC2(C(=O)OC)Cc3cc(Cl)ccc3C2=N1)c1ccc(OC(F)(F)F)cc1 (centres undefined) | -1.99% [at 42.5 µM] (inactive) |  |
| CC(Cc1ccccc1)NCCn1cnc2c1c(=O)n(C)c(=O)n2C (centres undefined) | -14.8% (inactive) |  |
| Cc1cccc(OP(=O)(Oc2cccc(C)c2)Oc2cccc(C)c2)c1 | -7.03% (inactive) |  |
| COP(=S)(OC)Oc1c(Cl)cc(C)cc1Cl | -8.69% (inactive) |  |
| CCOP(=S)(OCC)SCS(=O)(=O)CC | -0.329% (inactive) |  |
| CCN1CCC2(CC1)COc1cc3c(cc12)N(C(=O)c1ccc(-c2ccc(-c4nnc(C)o4)cc2C)cc1)CC3 | 25.6% (inactive) |  |
| COP(N)(=S)Oc1ccccc1C(=O)OC(C)C (centres undefined) | -3.2% (inactive) |  |
| N#Cc1c(-c2ccc(Cl)cc2)[nH]c(C(F)(F)F)c1Br | 0.498% (inactive) |  |
| CNP(=O)(OC)Oc1ccc(C(C)(C)C)cc1Cl (centres undefined) | 0.163% (inactive) |  |
| Cc1cccc2sc3nncn3c12 | -5.51% (inactive) |  |
| CC1(C)CN=C(NN=C(/C=C/c2ccc(C(F)(F)F)cc2)/C=C/c2ccc(C(F)(F)F)cc2)NC1 | -9.26% (inactive) |  |
| O=C(CCl)C(Cl)Cl | -1.16% (inactive) |  |
| CCC1(c2ccccc2)C(=O)NC(=O)NC1=O | -2.41% (inactive) |  |
| O=c1[nH]c(Cl)c(Cl)cc1Cl | 0.949% (inactive) |  |
| CC(=O)[O][Sn]([c]1ccccc1)([c]1ccccc1)[c]1ccccc1 |  | 52.4 µM (active) |
| C=C(Cl)CSC(=S)N(CC)CC | -1.91% (inactive) |  |
| ClC(Cl)C(Cl)Cl | 0.126% (inactive) |  |
| CC(=O)CCc1ccc2c(c1)OCO2 | 1.21% (inactive) |  |
| CN(C)C(=O)Nc1cccc(OC(=O)NC(C)(C)C)c1 | -0.769% (inactive) |  |
| CNC(=O)Oc1ccc(N(C)C)c(C)c1 | -6.27% (inactive) |  |
| COP(=O)(OC)O/C(=C\Cl)c1cc(Cl)c(Cl)cc1Cl | -9.68% (inactive) |  |
| CC(C)(C)c1ccc(OP(=O)(Oc2ccccc2)Oc2ccccc2)cc1 | -3.84% (inactive) |  |
| CC[C@H]1C[C@H]2[C@@H]3CCC4=CC(=O)CC[C@@H]4[C@H]3CC[C@]2(C)[C@H]1O | -4.96% [at 42.5 µM] (inactive) |  |
| C#CC1(O)CCCCC1 | -0.257% (inactive) |  |
| CSc1ccc(C(=O)C(C)(C)N2CCOCC2)cc1 | 0.814% (inactive) |  |

molecular target: D(2) dopamine receptor (Homo sapiens) (UniProt P14416); assay: Dopamine D2 receptor (DRD2) small molecule antagonists, cell-based qHTS assay (AID 1963595; active = well fitted inhibition curve with a large enough effect in the signal ratio in the repeat runs, with a control signal flat; the % refers to the signal ratio); conditions: HEK293-DRD2 cAMP HTRF antagonist mode; series mostly up to 92.4 µM; activity change, negative = inhibition: at the top concentration
How it was run: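 Antagonist mode in DRD2-HEK293 cells: after compound addition with 0.1 mM Ro20-1724, cells received quinpirole (12 nM) and NKH477 (200 nM) for 30 min at room temperature; HTRF cAMP read after 1 h detection.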

| Compound | activity change, negative = inhibition | Potency |
| --- | --- | --- |
| NP(N)(=O)NC(=O)c1ccc(F)cc1 | 6.93% [at 42.5 µM] (inactive) |  |
| COc1ccc(C(=O)c2c(C)n(CCN3CCOCC3)c3ccccc23)cc1 | 4.35% [at 42.5 µM] (inactive) |  |
| CCOC(=O)COc1ccc(Cl)cc1Cl | -0.844% (inactive) |  |
| CCOc1cccc(C2(N3CCN(c4ccccc4)CC3)CCC(C)CC2)c1 (centres undefined) | -3.47% (inactive) |  |
| COP(=O)(OC)Oc1ccc([N+](=O)[O-])cc1 | 14.7% (inactive) |  |
| COC(=O)N(C(=O)N1COC2(C(=O)OC)Cc3cc(Cl)ccc3C2=N1)c1ccc(OC(F)(F)F)cc1 (centres undefined) | 5.74% [at 42.5 µM] (inactive) |  |
| COc1cc(Cl)c(OC)cc1Cl | -0.829% (inactive) |  |
| CC(Cc1ccccc1)NCCn1cnc2c1c(=O)n(C)c(=O)n2C (centres undefined) | -4.09% (inactive) |  |
| Cc1cccc(OP(=O)(Oc2cccc(C)c2)Oc2cccc(C)c2)c1 | 9.44% (inactive) |  |
| OP(O)c1ccccc1 | -4.59% (inactive) |  |
| Oc1ccc2ccc3cccc4ccc1c2c34 | -3.29% (inactive) |  |
| ClCc1cccc(Cl)c1 | 7.38% [at 42.5 µM] (inactive) |  |
| COP(=S)(OC)Oc1c(Cl)cc(C)cc1Cl | 1.31% (inactive) |  |
| CCOP(=S)(OCC)SCS(=O)(=O)CC | 1.68% (inactive) |  |
| CCN1CCC2(CC1)COc1cc3c(cc12)N(C(=O)c1ccc(-c2ccc(-c4nnc(C)o4)cc2C)cc1)CC3 | -3.48% (inactive) |  |
| COP(N)(=S)Oc1ccccc1C(=O)OC(C)C (centres undefined) | 7.04% (inactive) |  |
| N#Cc1c(-c2ccc(Cl)cc2)[nH]c(C(F)(F)F)c1Br | -0.77% (inactive) |  |
| CNP(=O)(OC)Oc1ccc(C(C)(C)C)cc1Cl (centres undefined) | -5.29% (inactive) |  |

| Compound | activity change, negative = inhibition | Potency |
| --- | --- | --- |
| Cc1cccc2sc3nncn3c12 | -7.33% (inactive) |  |
| CC1(C)CN=C(NN=C(/C=C/c2ccc(C(F)(F)F)cc2)/C=C/c2ccc(C(F)(F)F)cc2)NC1 | -0.132% (inactive) |  |
| COc1cc(CC(C)N)c(OC)cc1Br (centres undefined) | -3.48% (inactive) |  |
| O=C(CCl)C(Cl)Cl | -3.74% (inactive) |  |
| CCC1(c2ccccc2)C(=O)NC(=O)NC1=O | -1.5% (inactive) |  |
| O=c1[nH]c(Cl)c(Cl)cc1Cl | -1.21% (inactive) |  |
| CC(=O)[O][Sn]([c]1ccccc1)([c]1ccccc1)[c]1ccccc1 |  | 3.06 µM (active) |
| C=C(Cl)CSC(=S)N(CC)CC | -2.28% (inactive) |  |
| ClC(Cl)C(Cl)Cl | 3.82% (inactive) |  |
| CC(=O)CCc1ccc2c(c1)OCO2 | 3.33% (inactive) |  |
| CN(C)C(=O)Nc1cccc(OC(=O)NC(C)(C)C)c1 | 3.33% (inactive) |  |
| COP(=O)(OC)O/C(=C\Cl)c1cc(Cl)c(Cl)cc1Cl | -1.49% (inactive) |  |
| CC(C)(C)c1ccc(OP(=O)(Oc2ccccc2)Oc2ccccc2)cc1 | 2.52% (inactive) |  |
| CC[C@H]1C[C@H]2[C@@H]3CCC4=CC(=O)CC[C@@H]4[C@H]3CC[C@]2(C)[C@H]1O | -6.58% [at 42.5 µM] (inactive) |  |
| COC(=O)C(C)N(C(=O)c1ccco1)c1c(C)cccc1C (centres undefined) | 0.916% (inactive) |  |
| C#CC1(O)CCCCC1 | 1.56% (inactive) |  |
| CCCCc1c(C)nc(NCC)nc1OS(=O)(=O)N(C)C | -0.0575% (inactive) |  |
